SMILES strings stand for the structures. Unmarked numbers belong to inactive results. For some of these results: Results with a measured potency or affinity are listed apart. Active and inactive are the calls of the source. Unless noted, no rule for the calls is given here.

A short description of assay [1]: antimalarial activity against Dd2 strain (AID 2302;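 active = growth inhibition above 50% at the single 2 µM test dose, taken to imply half-maximal potency below 2 µM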;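 also: 0% = DMSO untreated growth and 100% = chloroquine plus artemisinin killed control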). The note with it: P. falciparum Dd2 in RBCs, LDH growth readout, 72 h; at 2 µM; stronger effect = higher value.
Assay [2] is described as follows: human hepatoma cell viability loss – ATP luminescence, cytotoxicity control for P. falciparum antimalarial project, primary screen (AID 2303;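 active = inhibition above 50%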;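 also: 0% = DMSO wells and 100% = digitonin-killed cells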). The following applies: HepG2 viability, 24-48 h, at 10 µM, stronger effect = higher value.
The target of assay [3] is L-lactate dehydrogenase (Plasmodium falciparum (isolate CDC / Honduras)) (UniProt Q27743). Kind of assay: PfLDH activity inhibition – cell lysate, 3D7 strain, counter-screen for P. falciparum growth inhibition project (AID 2304).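 Also: 0% = vehicle and 100% = reference inhibitor.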 The note with it: P. falciparum 3D7 crude extract, LDH APAD/NBT absorbance; at 2 µM; stronger effect = higher value.
A short description of assay [4]: inhibition of 3D7 malaria parasite growth – strain 3D7 (AID 2306).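 Also: 0% = DMSO wells and 100% = chloroquine plus artemisinin control wells.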 The following applies: P. falciparum 3D7 erythrocytic growth, LDH absorbance, 72 h; at 2 µM; stronger effect = higher value.
Assay [5] concerns the target Calcium-dependent protein kinase 1 (Plasmodium falciparum (isolate 3D7)) (UniProt P62344). The assay is described as follows: PfCDPK1 kinase inhibitors, biochemical, TCAMS library (AID 1159585; cut-off not given, nearly all actives have IC50 up to about 0.98 µM;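 also: inhibitors leave more ATP so luminescence rises with inhibition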). The note with it: recombinant PfCDPK1, Kinase-Glo ATP depletion luminescence.
In assay [6] the target is Plasmodium falciparum protein kinase 6 (PK6, PF3D7_1337100) (UniProt Q8IDW1). The assay is described as follows: PfPK6 kinase inhibitors, biochemical, TCAMS library (AID 1159586). The following applies: recombinant PfPK6, Kinase-Glo ATP depletion luminescence. (Kinase-Glo reads ATP consumption through a luciferase reaction.)
The target in assay [7] is Protein kinase 7 (PK7), Plasmodium falciparum 3D7 (PF3D7_0213400) (UniProt Q7YTF7). Kind of assay: inhibition of Plasmodium PK7 catalytic activity – biochemical, TCAMS antimalarial set, Kinase-Glo luminescence (AID 1159587). The note with it: recombinant PfPK7, Kinase-Glo ATP depletion luminescence.
Assay [8] has as its target Calcium-dependent protein kinase 4 (Plasmodium falciparum (isolate 3D7)) (UniProt Q8IBS5). The assay is described as follows: PfCDPK4 kinase inhibitors, biochemical, TCAMS library (AID 1159588; cut-off not given, nearly all actives have IC50 up to about 0.91 µM). The following applies: recombinant PfCDPK4, Kinase-Glo ATP depletion luminescence.

Plasmodium falciparum protein kinase 6 (PK6, PF3D7_1337100), sequence (Q8IDW1 1-305): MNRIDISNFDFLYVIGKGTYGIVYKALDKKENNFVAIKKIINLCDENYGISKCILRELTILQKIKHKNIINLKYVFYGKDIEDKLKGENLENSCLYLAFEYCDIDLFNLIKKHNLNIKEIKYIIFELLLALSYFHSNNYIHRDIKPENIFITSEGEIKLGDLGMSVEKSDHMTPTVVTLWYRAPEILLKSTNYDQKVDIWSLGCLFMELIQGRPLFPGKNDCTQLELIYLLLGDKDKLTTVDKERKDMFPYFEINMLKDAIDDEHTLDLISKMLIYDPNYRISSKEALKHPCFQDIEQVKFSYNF
Calcium-dependent protein kinase 1 (Plasmodium falciparum (isolate 3D7)), sequence (P62344 whole entry, looked up): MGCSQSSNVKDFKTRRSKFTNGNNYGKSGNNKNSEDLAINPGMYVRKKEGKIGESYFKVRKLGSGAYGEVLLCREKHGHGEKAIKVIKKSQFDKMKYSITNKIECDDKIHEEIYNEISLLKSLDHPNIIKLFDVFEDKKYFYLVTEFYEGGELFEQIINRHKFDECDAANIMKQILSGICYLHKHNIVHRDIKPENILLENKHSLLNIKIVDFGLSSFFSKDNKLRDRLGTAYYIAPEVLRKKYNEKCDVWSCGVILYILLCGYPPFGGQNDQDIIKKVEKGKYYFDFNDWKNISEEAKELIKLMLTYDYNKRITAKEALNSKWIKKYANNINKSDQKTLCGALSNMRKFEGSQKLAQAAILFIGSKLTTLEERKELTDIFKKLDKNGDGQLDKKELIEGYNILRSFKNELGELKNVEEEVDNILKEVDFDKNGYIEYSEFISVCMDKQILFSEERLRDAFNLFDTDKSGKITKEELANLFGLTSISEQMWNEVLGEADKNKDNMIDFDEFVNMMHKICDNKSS
Calcium-dependent protein kinase 4 (Plasmodium falciparum (isolate 3D7)), sequence (Q8IBS5 whole entry, looked up): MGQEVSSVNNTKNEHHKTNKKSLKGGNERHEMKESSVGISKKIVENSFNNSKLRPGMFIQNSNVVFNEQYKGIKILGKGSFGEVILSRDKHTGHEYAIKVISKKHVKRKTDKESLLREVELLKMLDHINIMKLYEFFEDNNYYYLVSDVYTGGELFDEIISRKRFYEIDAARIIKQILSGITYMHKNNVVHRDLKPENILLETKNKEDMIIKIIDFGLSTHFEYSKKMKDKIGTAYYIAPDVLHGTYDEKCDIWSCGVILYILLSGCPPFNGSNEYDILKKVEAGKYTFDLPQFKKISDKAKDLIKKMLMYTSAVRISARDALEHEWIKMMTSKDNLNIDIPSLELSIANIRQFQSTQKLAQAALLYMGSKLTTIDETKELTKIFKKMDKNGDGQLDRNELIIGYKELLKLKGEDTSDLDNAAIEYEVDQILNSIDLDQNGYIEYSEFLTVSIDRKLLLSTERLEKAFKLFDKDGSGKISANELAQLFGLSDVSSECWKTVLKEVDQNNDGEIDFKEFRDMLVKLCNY
L-lactate dehydrogenase (Plasmodium falciparum (isolate CDC / Honduras)), sequence (Q27743 whole entry, looked up): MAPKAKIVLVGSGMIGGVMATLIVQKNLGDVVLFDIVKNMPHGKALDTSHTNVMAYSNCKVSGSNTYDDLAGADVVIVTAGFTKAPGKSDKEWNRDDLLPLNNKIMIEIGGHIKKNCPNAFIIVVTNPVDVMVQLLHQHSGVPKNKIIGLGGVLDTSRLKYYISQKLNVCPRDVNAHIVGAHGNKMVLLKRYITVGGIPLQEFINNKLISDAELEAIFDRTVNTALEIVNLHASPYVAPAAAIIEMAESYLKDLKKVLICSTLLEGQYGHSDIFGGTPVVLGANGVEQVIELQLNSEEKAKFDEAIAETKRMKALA
Protein kinase 7 (PK7), Plasmodium falciparum 3D7 (PF3D7_0213400), sequence (Q7YTF7 1-343): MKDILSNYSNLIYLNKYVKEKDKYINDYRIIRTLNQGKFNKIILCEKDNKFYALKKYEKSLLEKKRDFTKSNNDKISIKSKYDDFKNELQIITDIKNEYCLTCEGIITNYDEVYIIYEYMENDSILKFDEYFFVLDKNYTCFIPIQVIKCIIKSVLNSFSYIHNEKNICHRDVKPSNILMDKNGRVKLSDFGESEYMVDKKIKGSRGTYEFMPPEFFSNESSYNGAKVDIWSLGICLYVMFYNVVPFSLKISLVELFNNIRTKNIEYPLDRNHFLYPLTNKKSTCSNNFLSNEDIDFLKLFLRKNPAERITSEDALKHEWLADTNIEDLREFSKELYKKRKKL

A word on the inhibition: it is the drop in the measured response relative to a control, in per cent. With `O=S(=O)(NCCN1CCCC1)c1ccc(-c2ccc(CNCc3ccc(F)cc3)cc2)cc1F`, the growth inhibition in assay [1] is 21%; in assay [4] it was 82% (active). Further, the inhibition is 40% in assay [2] and 2% in assay [3]. Besides, the outcome in assay [5], in assay [6], in assay [7] and in assay [8] was inactive.

Take `CC(C)(C)c1cc(NC(=O)c2ccc(Cl)c([N+](=O)[O-])c2)cc(C(C)(C)C)c1`: the growth inhibition is 7% in assay [1] and 93% (active) in assay [4]. Besides, the inhibition in assay [2] was -4%; in assay [3], 4%. For the same compound, the outcome in assay [5], in assay [6], in assay [7] and in assay [8] was inactive.

Consider `COc1ccc2nccc(N(C)CC3(O)CCN(CC(O)c4ccc5c(c4)NC(=O)CS5)CC3)c2n1` (stereo not given), for which the growth inhibition is -4% in assay [1] and 101% (active) in assay [4]. For the same compound, the inhibition in assay [2] was 1%; in assay [3], -5%. In addition, the result in assay [5], in assay [6], in assay [7] and in assay [8] was inactive.

For the compound `CC1CN(Cc2ccccc2)CCN1c1ccc(NC(=O)c2cccs2)cc1` (stereo not given), the growth inhibition in assay [1] and in assay [4] was 96% (active) throughout. Besides, the inhibition in assay [2] is 0%; in assay [3], -2%. Also, the result in assay [5], in assay [6], in assay [7] and in assay [8] was inactive.

For `Cc1[nH]nc2ccc(-c3ccc4nccc(N5CCC(N)CC5)c4c3)cc12`, the growth inhibition in assay [1] was 100% (active); in assay [4], 101% (active). Further, the inhibition was 67% (active) in assay [2] and -3% in assay [3]. The result in assay [5], in assay [6], in assay [7] and in assay [8] was inactive.

As for `COc1ccc(-c2nc(-c3ccc([N+](=O)[O-])cc3)no2)cc1OC`, the growth inhibition in assay [1] is -5%; in assay [4], 96% (active). Moreover, the inhibition in assay [2] is 14%; in assay [3] it was -1%. Besides, the outcome in assay [5], in assay [6], in assay [7] and in assay [8] was inactive.

Take `N#Cc1ccc(NC(=O)Nc2ccc(OC(F)(F)F)cc2)cc1`: the growth inhibition in assay [1] was 91% (active); in assay [4] it was 98% (active). Moreover, the inhibition in assay [2] is 43%; in assay [3], 0%. The result in assay [5], in assay [6], in assay [7] and in assay [8] was inactive.

Turning to `CCOc1c(CNCCCNc2nc3ccccc3[nH]2)cc(I)cc1OC`, the growth inhibition in assay [1] is 4%; in assay [4], 100% (active). Besides, the inhibition in assay [2] was 42%; in assay [3] it was 1%. In addition, the outcome in assay [5], in assay [6], in assay [7] and in assay [8] was inactive.

For the compound `CC(=O)Nc1cccc(C(=O)Nc2ccc(-c3cccc(-c4nc5ccc(C(F)(F)F)cc5[nH]4)c3)cc2)c1`, the figures for the growth inhibition in assay [1] and in assay [4] were 85% (active) and 101% (active), respectively. Further, the inhibition is 81% (active) in assay [2] and 2% in assay [3]. Besides, the outcome in assay [5], in assay [6], in assay [7] and in assay [8] was inactive.

As to `COc1nc2c(CCN3CC[C@H](NCc4cc(C#N)c5c(c4)CCO5)[C@H](O)C3)ccnc2cc1F`, the growth inhibition was 71% (active) in assay [1] and 99% (active) in assay [4]. For the same compound, the inhibition in assay [2] was 31%; in assay [3], -9%. The outcome in assay [5], in assay [6], in assay [7] and in assay [8] was inactive.

Consider `CCN(CC)CCCC(C)Nc1ccnc2ccc(-c3ccccc3)cc12` (stereo not given), for which the growth inhibition in assay [1] was 21%; in assay [4], 98% (active). For the same compound, the inhibition in assay [2] was 0%; in assay [3], 2%. The result in assay [5], in assay [6], in assay [7] and in assay [8] was inactive.

For the compound `Cc1cc(N2CCC(NS(=O)(=O)c3ccccc3)CC2)nc(Nc2cccc(C#N)c2)n1`, the growth inhibition in assay [1] was 29%; in assay [4] it was 93% (active). Also, the inhibition is 52% (active) in assay [2] and 3% in assay [3]. Besides, the result in assay [5], in assay [6], in assay [7] and in assay [8] was inactive.

`Cc1ccc(NC(=O)C2CCC2)cc1-c1ccc(C(=O)NCC2CC2)cc1`: the figures for the growth inhibition in assay [1] and in assay [4] were 3% and 98% (active), respectively. Moreover, the inhibition in assay [2] was 13%; in assay [3] it was 3%. Moreover, the result in assay [5], in assay [6], in assay [7] and in assay [8] was inactive.

For the compound `COCCNCc1ccc(-c2ccc(CNc3ccc4ncccc4c3)cc2)cc1`, the figures for the growth inhibition in assay [1] and in assay [4] were 4% and 85% (active), respectively. The results for the inhibition in assay [2] and in assay [3] were 41% and -4%, respectively. In addition, the result in assay [5], in assay [6], in assay [7] and in assay [8] was inactive.

As for `Cn1c(=N)n(CC(=O)OCc2ccc(OCc3ccccc3)cc2)c2ccccc21`, the growth inhibition was 74% (active) in assay [1] and 100% (active) in assay [4]. Also, the figures for the inhibition in assay [2] and in assay [3] were 5% and -5%, respectively. For the same compound, the outcome in assay [5], in assay [6], in assay [7] and in assay [8] was inactive.

With `COCCNCc1ccc(-c2ccccc2CNC2CCN(Cc3ccccc3)CC2)cc1`, the growth inhibition in assay [1] was 28%; in assay [4], 97% (active). Further, the inhibition is 17% in assay [2] and -1% in assay [3]. In addition, the outcome in assay [5], in assay [6], in assay [7] and in assay [8] was inactive.

Turning to `CCOc1ccc2c(c1)C(C)(c1ccc3c(c1)C(C)CC(C)(C)N3)CC(C)(C)N2` (stereo not given), the growth inhibition in assay [1] is 3%; in assay [4] it was 94% (active). Moreover, the values for the inhibition in assay [2] and in assay [3] were 5% and -5%, respectively. Moreover, the result in assay [5], in assay [6], in assay [7] and in assay [8] was inactive.

Take `Cc1cc(N)c2cc(NC(=O)CCC(=O)Nc3ccc4nc(C)cc(N)c4c3)ccc2n1`: the growth inhibition in assay [1] is 77% (active); in assay [4], 85% (active). Further, the inhibition is -2% in assay [2] and 1% in assay [3]. The result in assay [5], in assay [6], in assay [7] and in assay [8] was inactive.

Consider `CN(C)CCNC(=O)N1CCCN(c2ncnc3cc(-c4ccc(Cl)cc4)sc23)CC1`, for which the growth inhibition in assay [1] was 21%; in assay [4], 98% (active). Moreover, the inhibition in assay [2] was 41%; in assay [3], 4%. Further, the outcome in assay [5], in assay [6], in assay [7] and in assay [8] was inactive.

Turning to `CC1CN(c2ccc(NC(=O)c3cccs3)cc2)CCN1Cc1cccc(F)c1` (stereo not given), the growth inhibition in assay [1] and in assay [4] was 96% (active) each time. The inhibition is 5% in assay [2] and 0% in assay [3]. For the same compound, the result in assay [5], in assay [6], in assay [7] and in assay [8] was inactive.

These data come from PubChem BioAssay.
